Only some compounds are listed: those with a hit (about 5.4% of all), similar ones and a draw of the others.
NR0B1 inh: NR0B1 (DAX1) inhibition; inhibition, % at 6.75 µM; P51843; 0.99% of 340,000 active; HEK293 Gal4-DAX1 luciferase reporter, luminescence;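 active = inhibition above the mean over all tested compounds plus 3 SD, cut at about 4.2% in these data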;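 note: 0% = DAX1-transfected cells with DMSO and 100% = empty-vector control cells with DMSO; inhibition shows as a rise in luminescence from relieved DAX1 repression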
Target sequence (P51843 207-470 limits assumed): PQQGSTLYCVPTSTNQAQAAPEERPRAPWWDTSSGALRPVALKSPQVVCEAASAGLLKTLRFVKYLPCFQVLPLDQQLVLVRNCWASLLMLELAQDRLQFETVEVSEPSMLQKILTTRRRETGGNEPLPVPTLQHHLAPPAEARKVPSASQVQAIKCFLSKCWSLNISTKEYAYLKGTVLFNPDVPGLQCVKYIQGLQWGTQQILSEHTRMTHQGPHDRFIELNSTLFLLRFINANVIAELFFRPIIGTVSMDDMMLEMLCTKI
GAA850 FXN act: increases GAA850 frataxin promoter reporter activity; HEK293 lucGAA850 FXN promoter luciferase reporter, 24 h; percent of 10 µM SAHA response; activation, % at 6 µM; 0.56% of 360,000 active; AID 540364;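 active = activation above the average of all compounds screened plus 3 SD, cutoff fixed separately per campaign, cut at about 7.5% in these data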;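 note: 0% = DMSO wells and 100% = 10 µM SAHA wells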
HSF1 inh: HSF1 inhibition | NIH3T3-HGL HSE-luciferase, MG132-induced, luminescence 8 h; stronger effect = lower value | activity change, negative = inhibition, % at 7.5 µM (by protocol) | 0.77% of 300,000 active;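 active = more than half of replicate wells show activity change below -50%, luminescence cut by over half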;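 note: luciferase reports HSF-1 transcriptional activity via heat shock element; 0% = median of DMSO wells and -100% = zero luminescence signal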
AHR activator: activators of human aryl hydrocarbon receptor; P35869; AHR-responsive luciferase reporter cells, luminescence; activation, % at 5 µM; 2.5% of 320,000 active; AID 2796; in the data active = activation above about 47%;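 note: 0% = vehicle wells and 100% = reference agonist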
HSF-1 act: increases HSF-1 driven luciferase reporter signal; 1.7% of 300,000 active; NIH3T3-HGL HSF-1 luciferase reporter, MG132, 8 h; 100% = twice DMSO control signal; activation, % at 9 µM; AID 504408;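 active = mean replicate activation of at least 50% with a set share of replicates each reaching 50%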;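 note: 0% = median of the neutral control wells and 100% = twice that signal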
Numbers without * were called inactive; u = inconclusive; x = no result given.

SMILES | NR0B1 inh | GAA850 FXN act | HSF1 inh | AHR activator | HSF-1 act
CCOC(=O)c1csc(COc2ccc(OC)cc2)n1 | -1.6 | 2.4 | 22.0 | -6.2 | 64.3*
O=C(c1ccccc1)c1cccc(NC(=O)c2ccco2)c1 | 0.0 | 3.5 | 16.4 | 0.0 | 21.1
O=C(O)c1ccc(/C=N/Nc2ncc(C(F)(F)F)cc2Cl)cc1 | 1.0 | 3.6 | 0.6 | 3.7 | -4.2
Cc1ccc(C23CC4CC(CC(CN)(C4)C2)C3)cc1 | 4.9* | 2.2 | 2.6 | x | 13.8
Cc1ccc(NC(=O)CSCC(=O)OCc2cc(=O)oc3cc(O)ccc23)c(C)c1 | 0.5 | 1.2 | 7.2 | -0.5 | 5.3
Nc1ccc2nc(SCC(=O)c3ccccc3)sc2c1 | -0.5 | -1.6 | -19.8 | 49.1* | -34.1
C/C(=N\NC(=O)CCC(=O)N/N=C(\C)c1ccc(C)o1)c1ccc(C)o1 | x | -0.6 | -10.4 | 74.2* | 7.4
Nc1nc(NC(=O)C(Cl)(Cl)Cl)nn1-c1ccccc1 | -0.2 | 0.1 | -76.8* | 0.6 | -81.9
Cc1nnnn1/C(=C\c1ccccc1)C(=O)OCC(=O)NC1CCCCC1 | -0.9 | -4.2 | 70.1 | -2.2 | 78.0*
CC(=O)c1sc(N/N=C\c2ccccc2O)nc1C | 2.0 | 4.0 | 25.7 | 10.0 | 56.4*
O=C(NCc1cccnc1)C(=O)NCC(c1ccco1)N1CCOCC1 (centres undefined) | 0.9 | 1.1 | -1.2 | -0.2 | 6.1
Cc1ccc2nc(-c3cccc(S(=O)(=O)N4CC(C)OC(C)C4)c3)cn2c1 (centres undefined) | -1.3 | 1.9 | 6.9 | 15.8 | 8.0
CCOc1ccc(C2Oc3nc(SC)nnc3-c3ccccc3N2C(C)=O)cc1OC (centres undefined) | 6.0* | 1.5 | -0.2 | -0.1 | -0.3
COc1cc2c(cc1OC)C(c1cccs1)N(C(=S)NC(C)C)CC2 (centres undefined) | 2.0 | -3.5 | 54.7 | -0.6 | 90.6*
COc1ccc(CN2CCOCC2)cc1OC | -1.3 | -1.1 | -1.5 | 1.4 | 9.4
Cc1ccc2c(C(=O)CN3CCN(C4CCCCC4)CC3)c(C)[nH]c2c1 | 0.2 | 0.6 | -4.2 | 19.5 | 9.7
CSc1ccc(/C=N\NC(=O)CNc2ccc(C)cc2)cc1 | 1.0 | 0.9 | -8.1 | 20.6 | -1.6
COc1ccccc1NS(=O)(=O)c1cc(NC(=O)COc2ccccc2F)ccc1N1CCOCC1 | -1.5 | 0.1 | x | 1.8 | x
O=C(Oc1cccc2cccnc12)c1ccc(Br)o1 | 0.9 | 0.3 | 28.4 | 3.8 | 65.8*
CC(=O)Nc1cccc(-c2cn3ccccc3n2)c1 | 0.7 | 2.3 | 19.6 | 60.8* | 45.3
CC(C)(C)C(=O)N/C(N)=N/c1nc2ccccc2o1 | 4.8* | 6.2 | 14.7 | -3.7 | 52.4*
Cc1ccc(OC(C)C(=O)N2CCc3ccccc32)c([N+](=O)[O-])n1 (centres undefined) | 1.6 | 2.0 | x | x | x
CNC(=O)c1[nH]nc2c1CCc1cc(OC)ccc1-2 | 0.1 | 4.0 | -7.9 | -5.8 | 11.0
COC(=O)CSc1nc2ccc(C)cc2cc1C#N | 5.9* | 3.7 | 29.0 | -0.4 | 79.5*
Cc1ccccc1NCc1nc2ccccc2n1C | 3.1 | 5.4 | 36.7 | 78.5* | u
SMILES | NR0B1 inh | GAA850 FXN act | HSF1 inh | AHR activator | HSF-1 act
CC(C)=CC(=O)OCc1cc([N+](=O)[O-])cc2c1OCOC2 | 0.5 | 3.0 | 26.2 | 1.5 | 6.0
Cc1c(N=C2SCC(=O)N2/N=C\c2ccc(Br)cc2)c(=O)n(-c2ccccc2)n1C | 0.6 | 1.5 | 21.2 | 3.4 | 66.7*
O=C(NCCCn1cccn1)c1cc(COc2ccccc2)on1 | 4.2* | -1.2 | x | x | x
Cc1ccc(/C=N/Nc2nc(Cl)c(Cl)cc2Cl)s1 | 4.3* | 7.3 | 11.4 | 54.2* | 44.8
Cc1cc(C)c2cc(C(=O)N3CCc4ccccc4C3)[nH]c2c1 | 0.3 | 1.5 | -4.3 | 54.8* | 13.8
Cc1nn(-c2ccccc2)c(C)c1/C=N/NC(=O)c1cc(-c2ccccc2)n[nH]1 | -1.4 | 1.1 | -23.3 | 47.7* | -24.7
Cn1c(SCC(=O)Nc2cccnc2Cl)nc2ccccc21 | 0.6 | 4.1 | x | 2.2 | x
COCCNC(=O)COC(=O)C1=Cc2ccccc2OC1 | 4.7* | 0.5 | 1.1 | 1.6 | 11.3
CCCn1c(SCC(=O)Nc2cccc(S(=O)(=O)N(C)C)c2)nc2ccccc2c1=O | -1.0 | -5.4 | -0.9 | 0.3 | -0.8
O=C(Nc1cccc(Cl)c1)N(Cc1nc2ccccc2c(=O)[nH]1)C1CCCC1 | 0.0 | -1.4 | 17.5 | 8.6 | 54.4*
COc1cc(/C=N\Nc2nncn2N)ccc1OC(C)=O | -2.6 | 1.0 | 27.5 | 14.3 | 55.8*
Cc1ccc(/C=C/C(=O)c2ccc(O)cc2)cc1 | 4.4* | 1.5 | 20.3 | 1.1 | 27.5
COc1ccc(C(=O)/C=C2/C(=O)Nc3ccccc32)cc1OC | 0.7 | 4.1 | 181.4 | 16.8 | 242.8*
CCc1ccc(OCc2cnc(Cl)s2)cc1 | 4.4* | 1.5 | 8.9 | -1.3 | 17.2
COc1cc(NCCCC(C)N)c2ncccc2c1 (centres undefined) | -2.6 | -0.9 | 17.6 | x | 33.7
Cc1cccc(-n2nnc3cnn(C)c3c2=O)c1 | 0.4 | 0.6 | -0.4 | 59.7* | 12.4
CCc1ccc(S(=O)(=O)Nc2cc(SCC(=O)O)c(O)c3ccccc23)cc1 | -1.1 | -0.8 | 9.7 | 52.9* | 9.2
COc1ccc2c(c1)O/C(=C\c1sccc1C)C2=O | 0.0 | 3.0 | 10.0 | 7.3 | 27.1
N=c1c(S(=O)(=O)c2ccccc2)cc2c(=O)n3ccccc3nc2n1Cc1ccco1 | -1.7 | 2.1 | 27.1 | -2.7 | 11.9
CC(=O)Nc1ccc2nc(NC(=O)c3ccc([N+](=O)[O-])o3)sc2c1 | -2.5 | 2.3 | 18.7 | 57.6* | 21.3
CCOC(=O)CC1C(=O)NCCN1C(=S)NC(=O)c1ccc(C)c(Br)c1 (centres undefined) | 1.1 | 1.1 | x | x | x
N#Cc1cc(O)c(-n2nnc3ccccc32)cc1C#N | -0.3 | 0.0 | 2.5 | 6.9 | -3.7
CCOC(=O)C1=C(COC(=O)c2ncc(Cl)c(Cl)c2Cl)NC(=O)NC1C (centres undefined) | 0.6 | 4.5 | 0.3 | 3.4 | -8.5
Cc1cc(C(F)(F)F)nc(Nc2nc(C)c3ccccc3n2)n1 | -0.2 | -1.7 | 2.1 | 57.9* | 16.5
CC1CCCC(C)N1C(=O)COC(=O)Cc1c[nH]c2ccccc12 (centres undefined) | 0.2 | -1.1 | 3.6 | 9.7 | -2.7
C/C(=N/NC(=O)c1sc(NS(=O)(=O)c2ccccc2)nc1C)c1ccccc1 | 5.6* | -0.5 | x | 1.1 | x
COc1ccc(/C=N/NC(=O)CCc2n[nH]c(=O)[nH]c2=O)cc1O | -0.1 | 7.5 | -12.9 | -0.1 | -21.8
O=C(CSC(=S)N1CCCCC1)Nc1ncc2c(n1)CC(c1ccco1)CC2=O (centres undefined) | x | 1.7 | 2.5 | -2.7 | 8.9
CCOc1ccc(S(=O)(=O)NCCC(=O)NCC(c2ccco2)N2CCCCC2)cc1 (centres undefined) | 0.2 | 2.0 | x | -1.8 | x

Screens as filed in PubChem.
